{"source": "PubChem BioAssay (Tox21)", "note": "Inconclusive results are not listed. A call without a number means that no potency is given here. Values without a mark were called inactive. Activity calls are given as the source filed them. The call rests on the fitted dose curve; in most records, active means well fitted activation curve with a large enough effect in the signal ratio in the repeat runs (not every such curve was filed as active); inconclusive means weak or mixed curves; inactive means flat fitted curve, though single readings scatter; the % refers to the signal ratio. Bridge positions count the residues as written; N and C are the ends. Square brackets hold non-standard residues; d marks the D form. Peptide text beside a SMILES is read from it. hArg = N=C(N)NCCCC[C@H](N)C(=O)O; Mpa = O=C(O)CCS"}
{"assay": "p53 small molecule agonists, cell-based qHTS assay (AID 1963582); further: potency means the concentration at half of the fitted maximal effect", "details": "HCT-116 p53RE-bla reporter, beta-lactamase FRET ratio, 16 h; series mostly up to 66 µM", "description": "National Center for Advancing Translational Sciences [NCATS]\nDivision of Preclinical Innovation [DPI]\nU.S. Environmental Protection Agency [EPA]\nNational Institutes of Environmental Health Sciences [NIEHS]\nNational Toxicology Program [NTP]\nU.S. Food and Drug Administration [FDA]\np53, a tumor suppressor protein, is activated following cellular insult, including DNA damage and other cellular stresses. The activation of p53 regulates cell fate by inducing DNA repair, cell cycle arrest, apoptosis, or cellular senescence. The activation of p53, therefore, is a good indicator of DNA damage and other cellular stresses. […] The activation of the reporter gene under culture conditions can be detected by fluorescence intensity. This cell line was used to screen the Tox21 10K compound library in a 1536-well plate format and to identify agonists that activate the p53 signaling pathway.\nTox21 Assay Protocol Summary:\nThe p53RE-bla cells were dispensed at 4,000 cells/5 ul/well in 1536-well black wall/clear bottom plates using a Multidrop dispenser. After the assay plates were incubated at a 37 C/5% CO2 incubator for 5 hours, 23 nL of compounds dissolved in DMSO, positive controls or DMSO only was transferred to the assay plate by a pin tool. The plates were incubated at 37 C for 16 hours. After 1 uL of LiveBLAzerTM B/G FRET substrate was added using a Flying Reagent Dispenser, the plates were incubated at room temperature for 2 hours, and fluorescence intensity was measured by an Envision plate reader."}
{"smiles": "COc1cc(NS(=O)(=O)c2ccc(N)cc2)nc(C)n1", "Potency": "inactive"}
{"smiles": "Nc1ccc([N+](=O)[O-])c(N)c1", "Potency": "inactive"}
{"smiles": "CC(=O)OCCC(C)CC(C)(C)C", "note": "(stereo not given)", "Potency": "inactive"}
{"smiles": "CCCCC(CC)CNC(=O)CC(C)OC(=O)CCC(=O)O", "note": "(stereo not given)", "Potency": "inactive"}
{"smiles": "CCN(Cc1cccc(S(=O)(=O)O)c1)c1ccc(C(=C2C=CC(=[N+](CC)Cc3cccc(S(=O)(=O)O)c3)C=C2)c2ccccc2S(=O)(=O)[O-])cc1", "Potency": "inactive"}
{"smiles": "CC(C)OC(=O)CCC(=O)OC(C)C", "Potency": "inactive"}
{"smiles": "O=C(NCC(O)CO)c1c(I)c(C(=O)NCC(O)CO)c(I)c(N(CCO)C(=O)CO)c1I", "note": "(stereo not given)", "Potency": "inactive"}
{"smiles": "C=CC(=O)OCCC#N", "Potency": "inactive"}
{"smiles": "Cc1ccc(O)c([C@H](CCN(C(C)C)C(C)C)c2ccccc2)c1", "Potency": "inactive"}
{"smiles": "CCCCNc1cc(C(=O)O)cc(S(N)(=O)=O)c1Oc1ccccc1", "Potency": "inactive"}
{"smiles": "O=C(CC(=O)C(F)(F)F)c1ccccc1", "Potency": "inactive"}
{"smiles": "Cc1ccc2ccc(Cl)cc2n1", "Potency": "inactive"}
{"smiles": "C=C(C)C(=O)OC", "Potency": "inactive"}
{"smiles": "CCCCC/C=C\\C=C\\C(=O)OCC", "Potency": "inactive"}
{"smiles": "NC(N)=N/N=C/c1c(Cl)cccc1Cl", "Potency": "inactive"}
{"smiles": "CN1C(=O)c2ccccc2C1=O", "Potency": "inactive"}
{"smiles": "CCN1CCN(C(=O)N[C@@H](C(=O)N[C@@H]2C(=O)N3C(C(=O)O)=C(CSc4nnnn4C)CS[C@H]23)c2ccc(O)cc2)C(=O)C1=O", "Potency": "inactive"}
{"smiles": "CCO/C=C1\\N=C(c2ccccc2)OC1=O", "Potency": "inactive"}
{"smiles": "CCCCCCNC(=O)n1cc(F)c(=O)[nH]c1=O", "Potency": "5 µM (active)"}
{"smiles": "Cc1c(C(=O)O)c(O)cc2c1C(=O)c1c(O)c([C@@H]3O[C@H](CO)[C@@H](O)[C@H](O)[C@H]3O)c(O)c(O)c1C2=O", "Potency": "inactive"}
{"smiles": "Cc1oc2c(NC(=O)c3c(Cl)cccc3Cl)cccc2c1C(C)(C)O", "Potency": "inactive"}
{"smiles": "O=C(O)Cc1cc(I)c(Oc2ccc(O)c(I)c2)c(I)c1", "Potency": "11.5 µM (active)"}
{"smiles": "CCCCCc1ccc(O)cc1", "Potency": "inactive"}
{"smiles": "Cc1cc(O)c(Cl)c(C)c1Cl", "Potency": "inactive"}
{"smiles": "O=S(=O)(O)c1cc(S(=O)(=O)O)c2ccc3c(S(=O)(=O)O)cc(S(=O)(=O)O)c4ccc1c2c43", "activation": "4.26% [at 13.5 µM]"}
{"smiles": "C=CCCCCCCC=C", "Potency": "inactive"}
{"smiles": "CCCCCCCCCCCCCCCCN(C)C", "activation": "9.5% [at 5.99 µM]"}
{"smiles": "C=Cc1ccncc1", "Potency": "inactive"}
{"smiles": "O=C(Oc1ccccc1)c1ccc2ccccc2c1O", "Potency": "inactive"}
{"smiles": "CCC(C)Nc1ccc(NC(C)CC)cc1", "note": "(stereo not given)", "Potency": "inactive"}
{"smiles": "NC(=O)[C@@H]1CSSCCC(=O)N[C@@H](CCCCN=C(N)N)C(=O)NCC(=O)N[C@@H](CC(=O)O)C(=O)N[C@@H](Cc2c[nH]c3ccccc23)C(=O)N2CCC[C@H]2C(=O)N1", "note": "([Mpa][hArg]GDWPC-NH2; disulfide 1-7)", "Potency": "inactive"}
{"smiles": "COc1ccc(S(=O)(=O)Nc2nnc(CC(C)C)s2)cc1", "Potency": "inactive"}
{"smiles": "CCn1nc(C(=O)O)c(=O)c2cc3c(cc21)OCO3", "Potency": "inactive"}
{"smiles": "CC1=C(C(=O)O)N2C(=O)[C@@H](NC(=O)[C@H](N)c3ccccc3)[C@H]2SC1", "Potency": "inactive"}
{"smiles": "C1=CC2C3C=CC(C3)C2C1", "note": "(stereo not given)", "Potency": "inactive"}
{"smiles": "Nc1cccnc1N", "Potency": "inactive"}
{"smiles": "O=S(=O)(Oc1ccc(Cl)cc1)c1ccccc1", "Potency": "inactive"}
{"smiles": "CCCCCCC1CCC(=O)O1", "note": "(stereo not given)", "Potency": "inactive"}
{"smiles": "CC(C)c1nnc2ccc(-c3ocnc3-c3cc(F)ccc3F)cn12", "Potency": "inactive"}
{"smiles": "CCCNCC(O)COc1ccccc1C(=O)CCc1ccccc1", "note": "(stereo not given)", "Potency": "inactive"}
